{
  "source": "PubChem BioAssay (NCATS)",
  "note": "Results filed as inconclusive are left out. A call without a number means that no potency is given here. The source made the active and inactive calls. Calls come from the whole dose curve; as a rule, active = well fitted inhibition curve with a large enough effect; inconclusive = small, poorly fitted or top-dose-only effect; inactive = no such curve, though single readings can be large or run the other way. Potency is the fitted concentration of half-maximal effect.",
  "data": [
    {"tested_on": "Zika virus NS2B-NS3 protease (unlinked)", "assay": "Optimization of GU AMC qHTS for Zika virus inhibitors: Unlinked NS2B-NS3 protease assay (AID 1347151); note: nearly all actives have a fitted effect of over 80% in size", "conditions": "recombinant ZIKV NS2B-NS3 protease, fluorogenic AMC substrate; series mostly up to 52.5 µM", "excerpt": "Avindra Nath, Ph.D., National Institute of Neurological Disorders and Stroke (NINDS), Bethesda, MD\nRadhakrishnan Padmanabhan, Ph.D., Georgetown University (GU), Washington D.C.\nZika Virus causes congenital defects, including microcephaly and is associated with Guillain-Barre syndrome, eningoencephalitis and myelitis in infected adult. […] Using a target-based approach, we hope to establish a screening paradigm to uncover novel, cell-active NS2B-NS3 protease (Zika Virus) specific inhibitors from NCATS' collection of small molecules using qHTS.\nEarly Translation Branch (ETB)\nNational Center for Advancing Translational Sciences (NCATS), Rockville, MD\nNational Institute of Health (NIH), Bethesda, Maryland\nPadmanabhan lab provided the NS2B hydrophilic domain and NS3 protease domain in a noncovalent complex used for the unlinked assay. Control compound aprotinin is obtained from Thermo Scientific (#78432; Waltham, Massachusetts). NS2B-NS3 AMC substrate (Bz-Nle-Lys-Arg-Arg-AMC; Nle-KRR-AMC) purchased from Bachem (#I-1995; Torrance, CA). Ac-VKTGKR-AMC purchased from Genscript or Bachem, Ac-FAAGKR-AMC purchased from Genscript, Ac-GLVKRR-AMC purchased from Genscript, Ac-LKKR-AMC purchased from Genscript.\nGU AMC unlinked NS2B-NS3 protease qHTS protocol:\nBriefly, 3 microL of Zika virus unlinked NS2B-NS3 protease (25 nM for linked final concentration), in assay buffer (10 mM Tris-HCl pH 8.0 with 0.01% Tween 20) was dispensed into a 1,536-well solid-bottom black plate (Greiner Bio One, Monroe, NC). Twenty-three nL of compounds (final concentration range 7.28 nM to 114 microM) or control Aprotinin (final concentration range 3.47 nM to 114 microM) were transferred via Wako Pin-tool (Wako Automation, Richmond, VA). […] Plates were then read immediately on a ViewLux High-throughput CCD imager (PerkinElmer, Waltham, MA) equipped with standard UV fluorescence optics (340(30) nm excitation, 450(20) nm emission) then incubated (room temperature, protected from light) for 15 minutes (~20% conversion). The change in fluorescence intensity over the 15-minute reaction period was normalized against no-inhibitor and no-enzyme controls and the resulting percent inhibition data were fitted to a 4-parameter Hill equation. Aprotinin was used as the intraplate control.", "values": [
      {"smiles": "O=C(/C=C/c1ccc(O)c(O)c1)OCCc1ccccc1", "Potency": "6.7 µM (active)"},
      {"smiles": "COc1cccc(C(=O)NCCN2CCN(c3ccc(Cl)cc3)CC2)c1", "Potency": "inactive"},
      {"smiles": "N[C@@H](CC(=O)O)C(=O)O", "Potency": "inactive"},
      {"smiles": "O=C1NC(=O)c2c1c(-c1ccccc1)cc1[nH]c3ccc(O)cc3c21", "Potency": "inactive"},
      {"smiles": "CCOC(=O)C1=C(C)NC(C)=C(C(=O)OCC)C1c1c(F)c(F)c(F)c(F)c1F", "Potency": "23.8 µM (active)"},
      {"smiles": "O=C(CCCCCN1CCN(c2ccccc2-c2ccccc2)CC1)NC1CCCc2ccccc21", "note": "(stereo not given)", "Potency": "23.8 µM (active)"},
      {"smiles": "Nc1ncnc2c1ncn2[C@@H]1O[C@H](COP(=O)(O)OP(=O)(O)OP(=O)(O)OP(=O)(O)OC[C@@H]2O[C@H](n3cnc4c(N)ncnc43)[C@@H](O)[C@H]2O)[C@@H](O)[C@H]1O", "Potency": "inactive"},
      {"smiles": "NC(CCCP(=O)(O)O)C(=O)O", "note": "(stereo not given)", "Potency": "inactive"},
      {"smiles": "O=C(c1ccc(OCCCc2cnc[nH]2)cc1)C1CC1", "Potency": "inactive"},
      {"smiles": "CCC1C(=O)OCC1Cc1cncn1C", "note": "(stereo not given)", "Potency": "inactive"},
      {"smiles": "CCN1/C(=C/C(C)=O)Sc2ccc(OC)cc21", "Potency": "inactive"},
      {"smiles": "O=C(Nc1ccccc1)c1cc([N+](=O)[O-])ccc1Cl", "Potency": "inactive"},
      {"smiles": "O=C(c1ccc(Cl)cc1)N1CCN(c2ccc([N+](=O)[O-])c3ncccc23)CC1", "Potency": "inactive"},
      {"smiles": "C[N+]1(C)CCC(OC(=O)C(c2ccccc2)c2ccccc2)CC1", "Potency": "inactive"},
      {"smiles": "NS(=O)(=O)c1ccc(-n2nc(C(F)(F)F)cc2-c2ccc(Cl)cc2)cc1", "Potency": "inactive"},
      {"smiles": "CSc1nc(N)c2ncn([C@@H]3O[C@H](COP(=O)(O)OP(=O)(O)OP(=O)(O)O)[C@@H](O)[C@H]3O)c2n1", "Potency": "inactive"},
      {"smiles": "c1ccc(-c2ccccn2)nc1", "Potency": "inactive"},
      {"smiles": "CCC(CO)Nc1nc(NCc2ccccc2)c2ncn(C(C)C)c2n1", "note": "(stereo not given)", "Potency": "inactive"},
      {"smiles": "O=C(Nc1ccncc1)c1cc([N+](=O)[O-])ccc1Cl", "Potency": "inactive"},
      {"smiles": "CN[C@H](CC(C)C)C(=O)N[C@H]1C(=O)N[C@@H](CC(N)=O)C(=O)N[C@H]2C(=O)N[C@H]3C(=O)N[C@H](C(=O)N[C@H](C(=O)O)c4cc(O)cc(O)c4-c4cc3ccc4O)[C@H](O)c3ccc(c(Cl)c3)Oc3cc2cc(c3O[C@@H]2O[C@H](CO)[C@@H](O)[C@H](O)[C@H]2O[C@H]2C[C@](C)(N)[C@H](O)[C@H](C)O2)Oc2ccc(cc2Cl)[C@H]1O", "Potency": "inactive"},
      {"smiles": "COc1ccccc1CNCCCCCCNCCCCCCCCNCCCCCCNCc1ccccc1OC", "Potency": "inactive"},
      {"smiles": "COc1ccc(/C=C/c2nc(NCCCN(C)C)c3ccccc3n2)cc1", "Potency": "26.7 µM (active)"},
      {"smiles": "CC(=O)N[C@H](C(=O)O)C(C)(C)SN=O", "Potency": "inactive"},
      {"smiles": "CC(C)Cc1ccc([C@H](C)C(=O)O)cc1", "Potency": "inactive"},
      {"smiles": "O=C(O)CCCC[C@@H]1CCSS1", "Potency": "inactive"},
      {"smiles": "OCC1O[C@H]([S-])[C@H](O)[C@@H](O)[C@@H]1O.[Au+]", "note": "(stereo not given in full)", "Potency": "inactive"},
      {"smiles": "O=C(/C=C/c1ccc(O)cc1)c1ccc(O)cc1O", "Potency": "inactive"},
      {"smiles": "Nc1nc(SCc2ccc([N+](=O)[O-])cc2)c2ncn([C@@H]3O[C@H](CO)[C@@H](O)[C@H]3O)c2n1", "Potency": "inactive"},
      {"smiles": "O=C(O)c1cc(=O)c2c(Cl)cc(Cl)cc2[nH]1", "Potency": "inactive"},
      {"smiles": "Nc1nc(Nc2ccccc2)nc2c1ncn2[C@@H]1O[C@H](CO)[C@@H](O)[C@H]1O", "Potency": "inactive"},
      {"smiles": "COc1cc(SC)ccc1C(=O)N1CCC(Cc2ccccc2)CC1", "Potency": "inactive"},
      {"smiles": "CNC(=O)[C@H]1O[C@@H](n2cnc3c(NCc4cccc(I)c4)ncnc32)[C@H](O)[C@@H]1O", "Potency": "inactive"},
      {"smiles": "CN1C2CCC1CC(OC(=O)C(O)c1ccccc1)C2", "note": "(stereo not given)", "Potency": "inactive"},
      {"smiles": "O=C(O)CNC(=O)C(CS)Cc1ccccc1", "note": "(stereo not given)", "Potency": "inactive"},
      {"smiles": "Oc1ccccc1O", "Potency": "inactive"},
      {"smiles": "Cc1ccc(O)c(N=Nc2ccccc2)n1", "Potency": "inactive"},
      {"smiles": "CCNC(=O)[C@H]1O[C@@H](n2cnc3c(N)nc(NCCc4ccc(CCC(=O)O)cc4)nc32)[C@H](O)C1O", "note": "(stereo not given in full)", "Potency": "inactive"},
      {"smiles": "CCN(CC)c1ncnc2c1ncn2[C@@H]1O[C@H](COP(=O)(O)OP(=O)(O)C(Br)(Br)P(=O)(O)O)[C@@H](O)[C@H]1O", "Potency": "inactive"},
      {"smiles": "C=CC(C)=C[C@@]1(C)SC(=O)C(C)=C1O", "Potency": "inactive"},
      {"smiles": "CN1CC(=O)N/C1=N/C(=O)Nc1cccc(Cl)c1", "Potency": "inactive"}
    ]}
  ]
}
